The list is not random: actives were taken first. Their share in the collection is about 3.7%.
Tau ThT inhib: qHTS for Inhibitors of Tau Fibril Formation, Thioflavin T Binding; recombinant tau K18 P301L, heparin-induced fibrillization, ThT fluorescence; actives 2.1% (n = 270,000); Potency, µM (top dose mostly 57.4 µM), for inactives: at the top dose activity, negative = inhibition, actives largely listed as inhibitors; Microtubule-associated protein tau (Homo sapiens), P10636; further: on the % scale 0 is the no-effect control and ±100 the full control effect; nearly all actives have a fitted effect of over 55% in size
Target sequence (P10636 561-689 P618L limits assumed): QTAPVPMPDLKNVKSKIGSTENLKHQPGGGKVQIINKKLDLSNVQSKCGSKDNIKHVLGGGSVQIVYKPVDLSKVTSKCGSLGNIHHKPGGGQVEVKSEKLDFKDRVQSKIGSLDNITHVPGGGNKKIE
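In this qHTS, human K18 P301L tau is incubated with compound and heparin for 6 hr at 37 C, and Thioflavin T fluorescence then reports fibril load.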
Tau FP inhib: qHTS for Inhibitors of Tau Fibril Formation, Fluorescence Polarization; K18 P301L tau heparin fibrillization, Alexa594 FP, 6 h; actives 0.39% (n = 280,000); Potency, µM (doses to about 57.7 µM), for the others: top-dose activity, negative = inhibition, usual class: inhibitors; AID 1468, 2008; Microtubule-associated protein tau (Homo sapiens), P10636; further: on the % scale 0 is the no-effect control and ±100 the full control effect; nearly all actives have a fitted effect of over 55% in size
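Human tau K18 […] P301L fragment, 15 uM unlabeled plus 0.24 uM Alexa 594-labeled tau (final), with compound and 20 uM heparin in 100 mM sodium acetate pH 7; 6 hr at 37 C, then Alexa 594 FP read.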
HTT ATP protect: qHTS Multiplex Assay to Identify Dual Action Probes in a Cell Model of Huntington: Cytoprotection (ATP) | PC12 HTT-Q103 induced, cytoprotection, ATP luminescence, 40 h | Potency, µM (series often up to 56.4 µM), for the others: cytoprotection (ATP increase), hits mostly activators | actives 0.14% (n = 230,000) | AID 1471, 2008; further: % of control where 0% means no effect; nearly all actives have a fitted effect of over 45% in size
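ATP quantification (ATPlite) reports survival of PC12 cells in which tebufenozide, 100 nM final, switches on Htt exon 1 with 103 glutamines linked to GFP; compounds are titrated.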
HTT aggregate: qHTS Multiplex Assay to Identify Dual Action Probes in a Cell Model of Huntington: Aggregate Formation (GFP); PC12 HttQ103-GFP aggregates, Acumen cytometry, 40 h; actives 1.1% (n = 220,000); Potency, µM (highest dose often 46.1 µM), inactives show top-dose activity change, negative = inhibition, usual class: inhibitors; further: on the % scale 0 is the no-effect control and ±100 the full control effect; nearly all actives have a fitted effect of over 60% in size
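Aggregate formation scored by laser-scanning cytometer (488 excitation, 500–530 emission) in lysed PC12 cells expressing Q103-GFP after 100 nM tebufenozide induction; library tested in dose series, with ATPLite reagent added in the multiplex.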
Tau fluor cs: Counterscreen qHTS for Inhibitors of Tau Fibril Formation, Fluorescence Polarization. actives 0.93% (n = 280,000). AID 1463, 2008. tau K18 P301L (four-repeat tau fragment) Alexa594 fluorescence, heparin fibrillization. Potency, µM (titrated, usually from 57.7 µM), for inactives: at the highest dose activity change, negative = decrease; further: on the % scale 0 is the no-effect control and ±100 the full control effect; nearly all actives have a fitted effect of over 55% in size
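Human K18 P301L tau (15 uM unlabeled plus 0.24 uM Alexa 594-labeled, final) in 100 mM sodium acetate pH 7 was mixed with compound and 20 uM heparin and incubated 6 hr at 37 C.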
* = called active by the depositor; ? = inconclusive; . = no result given; ! = not confirmed by another sample; [ ] = another dose, or the depositor's remark. The call rests on the fitted dose curve; in most records, active means well fitted curve in the direction sought with a large enough effect; inconclusive means small, poorly fitted or top-dose-only effect, or another doubt; inactive means no such curve, though single readings can be large; an effect the other way counts as inactive or inconclusive. Potency means the concentration at half of the fitted maximal effect.

SMILES | Tau ThT inhib | Tau FP inhib | HTT ATP protect | HTT aggregate | Tau fluor cs
CC(=O)c1sc2nc(-c3cccs3)ccc2c1N | 15.8µM* | -16.2% | 1.7% | -1.7%[9.22 µM] | ?
C[n+]1c2n(c3ccccc31)N=C(c1ccc(Br)cc1)CS2 | ? | ? | -11.9%[10 µM] | 31.6µM* | -12.8%
O=S(=O)(Nc1cc(Sc2ncn[nH]2)c(O)c2ccccc12)c1ccccc1 | 11.2µM* | 25.1µM* | -208.9% | 4.47µM* | ?
COc1ccc(N=Nc2nc(-c3ccccc3)c(-c3ccccc3)[nH]2)cc1 | 3.98µM* | 6.1% | 14.6%[10 µM] | ? | ?
O=C(COc1ccc2ccccc2c1)Nc1cccc(C(=O)Nc2ccccc2C(=O)O)c1 | 12.4% | 7.0% | 13.0%[10 µM] | -9.1% | -9.5%
COc1ccc(NS(=O)(=O)c2cc(NC(=O)c3ccccc3F)ccc2N2CCCC2)cc1 | -9.9% | 0.3% | -3.6%[10 µM] | 38.6%[9.22 µM] | ?
O=C1C(NS(=O)(=O)c2cccs2)=C(N2CCN(c3cccc(Cl)c3)CC2)C(=O)c2ccccc21 | 3.98µM* | ? | -20.2% | -14.8% | 8.91µM*[quencher]
COc1ccc(-n2cnc3cc(C(=O)NCCC4=CCCCC4)ccc32)cc1 | ? | 0.8% | . | . | -20.4%
COc1ccc(-c2noc(CSc3nnc(Cc4ccccc4)n3-c3ccc(F)cc3)n2)cc1 | -15.5% | 13.6% | . | . | -16.4%
Cc1cccc(NC(=O)Cn2c(=O)n(CCCS(=O)(=O)C3CCCCC3)c(=O)c3ccccc32)c1 | -2.6% | -10.7% | . | . | -22.1%
Cc1ccc(-c2nc(NC(=O)c3nn(C)cc3[N+](=O)[O-])sc2C)cc1C | 4.5% | ? | -88.8% | 7.94µM* | ?
CCOC(=O)C1=C(C)OC(N)=C(C#N)C1c1cccs1 (stereo unspecified) | -17.3% | ? | -27.5% | -6.8% | -13.4%
Cc1ccc(S(=O)(=O)N2CCC(C(=O)O)(c3ccccc3)CC2)cc1 | . | . | -9.4%[10 µM] | . | .
CN(c1cccc(NC(=O)c2ccc(C(C)(C)C)cc2)c1)S(C)(=O)=O | -6.6% | -3.9% | -163.7% | 11.2µM* | -19.0%
Cc1ccc(OCCSc2nc3ccccc3n2CC(=O)N2CCCCC2)c(C)c1 | ? | 3.8% | . | . | -16.2%
Cc1ccc(S(=O)(=O)NCc2ccncc2)cc1 | -2.2% | -5.1% | -6.4% | 3.55µM* | -5.9%
CCc1cccc(CC)c1NC(=O)C(Cc1ccccc1)NS(=O)(=O)c1cccc2nsnc12 (stereo unspecified) | -4.4% | -5.9% | . | . | -18.1%
CC(C)NC1=C(Cl)C(=O)c2ccccc2C1=O | 25.1µM* | ? | -51.9% | 22.5%[9.22 µM] | -28.0%
O=C(O)c1ccc(NS(=O)(=O)c2ccc3c(c2)C2C=CCC2C(c2ccccc2F)N3)cc1 (stereo unspecified) | 31.6µM* | ? | 13.4%[10 µM] | 4.7%[9.22 µM] | ?
O=C(C1CCN(S(=O)(=O)c2cccc3nsnc23)CC1)N1CC=C(c2ccccc2)CC1 | ? | -5.8% | -34.6% | -28.4% | -21.6%
O=C(O)CCN1C(=O)/C(=C/c2ccc(-c3nc4ccccc4s3)o2)SC1=S | 1.26µM* | -5.0% | -4.5% | 18.1% | -25.5%
COc1cc(OC)c([N+](=O)[O-])cc1/C=N/NC(=O)c1ccncc1 | 25.1µM* | ? | 5.1% | 19.0% | ?
Cc1ccc2c(c1)N(C(=O)CSc1nncn1C)C(C)(C)c1ssc(=S)c1-2 | ? | 11.2% | 23.9%[10 µM] | -16.2% | -19.6%
Cc1ccc(C(=O)N/C(=C/c2ccco2)C(=O)NCC2CCCO2)cc1 (stereo unspecified) | -4.9% | 1.8% | 8.7%[10 µM] | -14.4% | -2.5%
C[C@@H](c1ccccc1)N1C(=O)[C@H]2[C@H]3[C@H](O)[C@H](O)C/C(=N/NC(=O)OCc4ccccc4)[C@H]3CC[C@@H]2C1=O | -7.6%[11.5 µM] | -1.4%[11.6 µM] | -9.2%[10 µM] | . | -8.2%[11.6 µM]
SMILES | Tau ThT inhib | Tau FP inhib | HTT ATP protect | HTT aggregate | Tau fluor cs
CCN1CCN(Cc2ccc(NC(=O)c3cc(NC(=O)C(=O)c4c[nH]c5ccccc45)cc(OC)c3)cc2C(F)(F)F)CC1 | -14.2% | 14.1µM* | 37.4%[10 µM] | -13.2%[9.22 µM] | ?
CCOc1ccc(C(=O)NCC(=O)OCc2c(C)noc2C)cc1 | -9.3% | -3.3% | 21.1%[1.9 µM] | 7.0% | -8.5%
CC(=O)N1CCN(c2ccc(NC(=O)/C=C/c3ccccc3)cc2)CC1 | 2.51µM* | 8.7% | -31.3% | 0.4% | -27.3%
CCOC(=O)c1c(-c2ccccc2)csc1NC(=S)NC | -4.5% | -4.8% | 20.4%[10 µM] | -23.6% | -29.9%
Cc1cccc(NC(c2cccc(Cl)c2)c2ccc3cccnc3c2O)n1 (stereo unspecified) | ? | 6.4% | . | . | ?
CCc1nnc(NC(=O)CN2C(=O)/C(=C/c3cc(OC)c(OC)c(OC)c3)SC2=S)s1 | 7.94µM* | ? | 1.4%[10 µM] | 15.7% | ?
CC(C)(C)OC(=O)NCCCCC1=CC2=CC(=O)C(C)(OC(=O)C3CCCC3)C(=O)C2=CO1 (stereo unspecified) | -0.1% | -1.6% | ? | . | -3.3%
Nc1[nH]c(=S)[nH]c(=O)c1N=Nc1c(Br)cc(S(N)(=O)=O)cc1Br | . | . | -28.2%[10 µM] | . | .
Cc1ccc(OCc2nc(-c3ccc(C(=O)N4CCN(c5ccccc5F)CC4)cc3)oc2C)cc1 | -12.9% | ? | . | . | -5.2%
CN1CCN(CCCBr)CC1 | . | . | -15.7%[10 µM] | . | .
CN(c1ccccc1)S(=O)(=O)c1cccc(NC(=O)c2cc(=O)c3ccccc3o2)c1 | -18.5% | -27.4% | -123.2% | 12.6µM* | 12.6µM*[quencher]
CC(=O)N1CCC(=NNc2ccc(S(N)(=O)=O)cc2[N+](=O)[O-])CC1 | ? | -2.9% | 29.4%[10 µM] | 16.1%[9.22 µM] | -15.3%
CCCCN(CC)CCCNC(=S)Nc1ccc2nc(N3CCN(C)CC3)cc(C)c2c1 | -14.8% | 1.8% | -9.0% | 28.2µM* | -16.6%
CCOc1ccc(C(=O)N/N=C/c2cccc3cccnc23)cc1 | -1.3% | -4.1% | -63.9% | 3.55µM* | -0.1%
COc1ccc(C(=O)C(/C=N/O)=N/Nc2ccc(F)cc2)cc1 | ? | 16.8% | -118.4% | ? | -18.6%
CC[n+]1c(/C=C/C=C/N(C(C)=O)c2ccccc2)sc2cc(OC)ccc21 | 12.6µM* | 12.1% | -1.2%[10 µM] | ? | 3.98µM*[fluorescent]
COc1ccc(N=N/C(=C\O)C(=O)c2cccs2)cc1 | 12.6µM* | 3.9% | ? | -10.7% | ?
CCc1ccc(NC(=O)CSc2nc3ccccc3c(=O)n2CCCN2CCC(C)CC2)cc1 | -5.2% | 6.0% | -78.2% | 22.4µM* | -4.8%
O=c1c(-c2cccs2)nc2cnc(N3CCNCC3)nc2n1CCc1ccccc1 | . | . | 0.2% | . | .
NCCC[C@@H](CC(=O)N[C@@H]1CCCC[C@H]1C(=O)N[C@H](CC(=O)N[C@@H](CCC(=O)O)CC(=O)O)Cc1ccccc1)NC(=O)C[C@H](Cc1c[nH]c2ccccc12)NC(=O)[C@@H]1CNCC[C@H]1N | -8.2% | -8.4% | -18.6%[1.9 µM] | . | -6.3%
COC(=O)C1=C(C)N(C)C(=O)/C1=C\c1ccco1 | ? | -9.2% | -17.3% | 5.7% | -10.7%
Nc1ccccc1Nc1cc(-c2ccccc2)nn1-c1ccccc1 | ? | 16.5% | 3.5%[10 µM] | 2.4% | 14.1µM*[quencher]

Screens deposited in PubChem BioAssay by National Center for Advancing Translational Sciences (NCATS).
